# Assay outcomes from PubChem BioAssay.
# Shown are actives, neighbours in structure and some others; about 21% of the full set was active somewhere.
# CHX counter – counter-screen for Shiga toxin inhibitors: cycloheximide protein synthesis inhibition; cell reporter, cycloheximide protein synthesis inhibition counterscreen; max response, %; 300,000 compounds, 12% hits; AID 2314; in the data active means max response mostly above about 13%, no sharp cut-off; inactive means mostly below about 14%; further: read at 38.3 µM for the half of the compounds with a filed dose; 0% is about no effect
# Pf growth 48h – inhibits P. falciparum growth in the first generation, 48 h; 310,000 compounds, 5.9% hits; Potency, µM (highest dose often 28.7 µM), without a hit: top-dose activity change, negative = inhibition, hits mostly inhibitors; P. falciparum luciferase growth in erythrocytes, 48 h; AID 504832; further: potency means the concentration at half of the fitted maximal effect; on the % scale 0 is the no-effect control and ±100 the full control effect
#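 In quantitative HTS format, infected erythrocytes bearing luciferase-reporter parasites were treated for a single generation at 37 C. Luminescence after adding detection reagent served as the growth measure.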
# AMA1-RON2 inh – AMA1-RON2 (P. falciparum) interaction inhibition. AlphaScreen AMA1-biotinylated RON2 peptide binding. Potency, µM (highest dose often 58.2 µM), for inactives: top-dose activity change, negative = inhibition, actives largely listed as inhibitors. 360,000 compounds, 0.2% hits;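 further: potency means the concentration at half of the fitted maximal effect; 0% = vehicle wells and -100% = peptide control; nearly all actives have a fitted effect of over 45% in size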
#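 AMA1 (3D7) with his tag at 25 nM final met compounds first, then biotinylated RON2 peptide at 25 nM; detection used donor plus acceptor beads, 10 µg/mL apiece, read by AlphaScreen after 30 min at room temperature.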
# Pf growth 96h – P. falciparum growth inhibition at 96 hours; P. falciparum luciferase reporter growth, 96 h; AID 504834; 320,000 compounds, 6.9% hits; Potency, µM (highest dose often 28.7 µM), for the others: at the highest dose activity change, negative = inhibition, usual class: inhibitors; further: potency means the concentration at half of the fitted maximal effect; on the % scale 0 is the no-effect control and ±100 the full control effect
#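 96 h incubation, 37 C, 5% CO2, of luciferase-reporter P. falciparum-infected RBCs (2% hematocrit, 0.05% parasitemia final) with test compounds; endpoint luminescence.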
# Shiga toxin inh – inhibitors of Shiga toxin in Vero cells | Vero cells, Shiga toxin protein synthesis inhibition reporter | inhibition, % at 38.7 µM | 290,000 compounds, 9.2% hits; in the data active means inhibition mostly above about 28%, no sharp cut-off; inactive means mostly below about 43%; further: 0% is about no effect
# HCV inh – blocks hepatitis C virus; Huh7.5.1 HCVcc-Cre infection, luciferase reporter, 44 h; Potency, µM (highest dose often 41.8 µM), without a hit: at the top dose activity change, negative = inhibition, hits mostly inhibitors; AID 651820; 340,000 compounds, 3.4% hits; further: potency means the concentration at half of the fitted maximal effect; on the % scale 0 is the no-effect control and ±100 the full control effect
#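 A cell-based infection assay in which seeded cells (1,000 per well) receive test compound after 4 h, are inoculated with HCVcc-Cre at approximately 0.5 moi, and are incubated 44 h before luminescence detection.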
# Active calls of the source: *; u = inconclusive; x = no result given; [ ] = remark or other dose. Unless noted, the call rests on the fitted dose curve; in most records, active means well fitted curve in the direction sought with a large enough effect; inconclusive means small, poorly fitted or top-dose-only effect, or another doubt; inactive means no such curve, though single readings can be large; an effect the other way counts as inactive or inconclusive.
SMILES,CHX counter,Pf growth 48h,AMA1-RON2 inh,Pf growth 96h,Shiga toxin inh,HCV inh
O=C(N/N=C/c1ccccc1OC(F)F)C1=COCCO1,27*,0%,103%,25%,64*,u
COc1ccccc1CCc1nnc(CCC(=O)NC(C)Cn2nc(C)cc2C)o1 (centres undefined),1,9%,0%,8%,-13,0%
O=C1NC(Cc2ccccc2)c2nc3cc(Cl)ccc3c(=O)n2-c2ccccc21 (centres undefined),x,x,x,x,x,3.5µM*
O=C(NNC(=S)NC1CCCCC1)c1sc2ccccc2c1Cl,10*,20%,46%,-15%,27,9%
Cn1c(=O)c2ncn(CC(=O)Nc3ccc(N4CCOCC4)cc3)c2n(C)c1=O,-2,14%,-6%,x,-6,20%
COc1cc(C=O)ccc1OCCSc1ccc(Cl)cc1,22*,50%,28%,33%,70*,7%
CC(=O)Nc1ccc(C(=O)NNC(=O)c2cccs2)cc1,8,33%,0%,u,-12,11%
C=CCn1c(O)c(N=Nc2ccccc2C)c2ccccc21,0,-1%,-5%,43%,-11,14%
O=C(OCc1cn([C@H]2C[C@H](c3ccc(Cl)cc3)N(C(=O)C3CCCCC3)C[C@@H]2O)nn1)c1ccccc1,x,x,0%,x,x,x
O=C(/C=C/c1cn(CC(O)CN2CCCCC2)c2ccccc12)c1ccccc1 (centres undefined),12,13µM*,-26%,u,20,u
CCc1nc(Nc2ccccc2F)c2oc3ccccc3c2n1,8,-2%,u,u,24,u
COc1ccc(C(=O)NC(=S)N2CC(C)OC(C)C2)cc1OC (centres undefined),-2,-20%,21%,5.2µM*,-12,16%
CCC(=O)c1ccc(OCc2ccc(C(=O)OC)cc2)c(OC)c1,5,61%,-4%,109%,21,1%
CCOc1cc(NC(=S)Nc2ccccc2)c(OCC)cc1NC(=O)c1ccccc1,-3,u,19%,8.3µM*,-9,u
C/C(=N\Nc1ccc([N+](=O)[O-])cc1)c1ccco1,47*,232%,-10%,372%,34*,-2%
C(=C\c1ccccc1)/CN1CCN(C(c2ccccc2)c2nnnn2C2CCCCC2)CC1 (centres undefined),x,x,-1%,x,x,x
CCN1CCc2nc3ccccc3c(C(=O)Nc3ccc(F)cc3)c2C1,-4,2.1µM*,-3%,u,-6,-13%
COc1ccc(CCNC(=O)CSc2nc3[nH]ncc3c(=O)n2-c2ccc(C)c(Cl)c2)cc1OC,41*,-81%,5%,u,96*,0%
COc1ccc(C(C#N)CC(=O)c2ccc(OC)c(OCc3ccccc3)c2)cc1OC (centres undefined),x,x,-4%,x,x,x
O=C(Nc1ccc(F)c(F)c1)NC1CCCCC1,30*,64%,-1%,0%,50*,-13%
S=C(c1ccc(-c2cccc(Cl)c2)o1)N1CCOCC1,43*,206%,u,3%,188*,u
O=S(=O)(c1ccc(Cl)cc1)N1CCN(CCc2ccncc2)CC1,-3,6%,-12%,-18%,-7,-9%
O=C(NCCCN1CCCC1=O)C1CCN(S(=O)(=O)c2c(Cl)cccc2Cl)CC1,x,-18%,-13%,-5%,x,23%
C[C@H](CO)N1C[C@H](C)[C@@H](CN(C)C(=O)Nc2ccc3c(c2)OCO3)Oc2c(NS(=O)(=O)c3ccc(F)cc3)cccc2C1=O,x,x,7%,x,x,-6%
O=C(NC1CCN(Cc2ccccc2)CC1)c1cc(S(=O)(=O)N2CCOCC2)ccc1Cl,x,x,3%,x,x,3%
SMILES,CHX counter,Pf growth 48h,AMA1-RON2 inh,Pf growth 96h,Shiga toxin inh,HCV inh
O=C(N/N=C1\CCCc2ccccc21)c1cccc(Br)c1,38*,66%,47%,7%,59*,u
Cc1cccc(Nc2ncnc(N)n2)c1,9,31%,1%,19%,3,-28%
O=c1[nH]c(=S)[nH]c2c1CN(Cc1ccc(F)cc1)CC2,12,-15%,-3%,46%,-6,16%
O=C1C2CCCCN2C(=O)N1CCCCN1CCN(c2cccc(Br)c2)CC1 (centres undefined),-3,-30%,0%,u,-5,u
O=C(COc1ccc(S(=O)(=O)Nc2ccccc2)cc1)NCc1ccncc1,9,1%,2%,90%,15,3%
Cc1csc2nc(O)c(C(=O)NCCC3=CCCCC3)c(=O)n12,x,10µM*,41%,u,x,-2%
CC(C)(C)c1ccc(C(=O)N/N=C/c2ccccn2)cc1,45*,u,73%,-29%,85*,-16%
CC(C)NS(=O)(=O)c1ccc(OCC(=O)N2CCN(Cc3ccc4c(c3)OCO4)CC2)c(Cl)c1,-2,u,2%,x,-7,11µM*
CCN(CC)S(=O)(=O)c1ccc(N2CCOCC2)c(NS(=O)(=O)c2ccc(C)c(C)c2)c1,-1,7.4µM*,-1%,4.1µM*,-4,u
c1ccc(N2CC[N+]3(CCCC3)CC2)nc1,0,-7%,-2%,-7%,1,4%
N=c1oc2cc(O)ccc2cc1C(=O)Nc1ccccn1,14*,12%,x,-2%,52*,x
COc1cc(SC)ccc1C(=O)Nc1ncc(C)s1,-7,339%,-2%,23%,9,u
COC(=O)CSc1ccc2nnc(-c3ccc(OC)c(OC)c3)n2n1,-6,9%,0%,45%,-16,4%
CCOC(=O)CNC(=O)CSc1nnc(-c2ccco2)n1N,6,23%,0%,u,-9,13%
CCC[C@H]1C[C@H](C(=O)N[C@@H]([C@H]2O[C@@H](SC)[C@@H](O)[C@@H](O)[C@@H]2O)[C@H](C)Cl)N(C)C1,x,0.19µM*,x,0.034µM*,x,x
O=C(COC(=O)c1c(Cl)cccc1Cl)Nc1cc(Cl)ccc1Oc1ccccc1,5,13µM*,8%,u,-4,-9%
CC(C)CNC(=O)CSc1ccc(S(=O)(=O)N2CCN(C)CC2)cn1,x,-1%,4%,u,x,-1%
COc1ccc(C(=O)COC(=O)c2ccc(NC(=O)c3ccccc3)cc2)cc1,1,21%,5%,11%,3,10µM*
COc1cccc(OC)c1C(=O)Nc1ccccc1C(=O)N1CCCCCC1,-7,3%,2%,-5%,0,24%
